Source: PubChem (several laboratories)
ADAM17 inh: inhibits human ADAM17 | P78536 | recombinant ADAM17, EDANS/DABCYL FRET peptide cleavage | inhibition, % at 6.95 µM | 370,000 tested, 0.83% active | AID 720648;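 active = inhibition above the mean of compounds lying between control limits plus 3 SD, set per campaign, cut at about 8.5% in these data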
proKLK7 act: proKLK7 (human) activation, primary screen. activation, % at 7 µM. purified proKLK7, EDANS-DABCYL substrate fluorescence; 100% is mature enzyme control, 0% vehicle. 370,000 tested, 0.9% active;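 active = activation above the mean of all tested compounds plus 3 SD, computed per campaign excluding outliers beyond control limits, cut at about 13% in these data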
NRP1-CendR mod: modulators of CendR peptide binding to human neuropilin-1 | O14786 | FAM-RPARPAR peptide binding to NRP-1, fluorescence polarization | inhibition, % at 25 µM | 360,000 tested, 0.85% active | AID 602438;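 active = inhibition or corrected inhibition above about 18%, plus a signal ratio from 0.5 to 1.5, limit read from the data, passing the limit was not always enough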
ADAM10 inh: ADAM10 inhibition, QFRET primary screen. recombinant ADAM10, EDANS/DABCYL FRET peptide cleavage, 3 h. 370,000 tested, 0.62% active. inhibition, % at 7 µM. O14672;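 active = inhibition above a per-campaign cutoff equal to the mean of compounds falling between control-based bounds plus 3 SD, cut at about 20% in these data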
sPLA2-III inh: Inhibits HGIII-sPLA2 liposome hydrolysis, primary screen. AID 743126. 370,000 tested, 0.56% active. QFRET BODIPY PC-A2 liposome hydrolysis, fluorescence. inhibition, % at 12.2 µM;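 active = inhibition above mean plus 3 SD of compounds lying within the high and low control bounds, cut at about 19% in these data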
Target sequence (Q9NZ20 whole entry, looked up): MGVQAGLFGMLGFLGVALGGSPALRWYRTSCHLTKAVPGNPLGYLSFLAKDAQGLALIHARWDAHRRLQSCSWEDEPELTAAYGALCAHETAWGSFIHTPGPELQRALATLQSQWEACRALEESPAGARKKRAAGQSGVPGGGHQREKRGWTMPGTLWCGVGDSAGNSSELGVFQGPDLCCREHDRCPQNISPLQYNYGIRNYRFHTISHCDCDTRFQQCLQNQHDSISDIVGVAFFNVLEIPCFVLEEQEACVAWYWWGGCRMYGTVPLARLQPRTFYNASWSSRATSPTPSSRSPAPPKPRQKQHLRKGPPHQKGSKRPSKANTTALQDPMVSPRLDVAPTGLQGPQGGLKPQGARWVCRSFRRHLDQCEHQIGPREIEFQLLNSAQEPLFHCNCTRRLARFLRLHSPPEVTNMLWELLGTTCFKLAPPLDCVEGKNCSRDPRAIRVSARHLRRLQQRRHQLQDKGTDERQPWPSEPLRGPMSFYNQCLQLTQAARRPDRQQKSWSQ
Numbers stand for hits. Sampled rows, rich in hits. Any-hit rate of the full collection: about 3.4%.

What do the screens show for `Cc1cccc(Cn2c(N(C)Cc3ccccc3)nc3c2c(=O)[nH]c(=O)n3C)c1`?
ADAM17 inh: inactive; proKLK7 act: inactive; NRP1-CendR mod: 26; ADAM10 inh: inactive; sPLA2-III inh: inactive

What do the screens show for `COc1cccc(N(C)C(=O)[C@@H](C2CC2)[C@@H](O)c2ccc(C(C)=O)cc2)c1`?
ADAM17 inh: inactive; proKLK7 act: inactive; ADAM10 inh: inactive; sPLA2-III inh: inactive

Results for CCOC(=O)/C=C/c1ccc2c(c1)S(=O)(=O)N(c1cccc(OC)c1)[C@H]2CC(=O)OCC ?
ADAM17 inh: inactive; proKLK7 act: inactive; NRP1-CendR mod: 28; ADAM10 inh: inactive; sPLA2-III inh: inactive

Results for COC(=O)[C@]12C[C@H](CC(=O)NCC3CCCCC3)C(=O)N(Cc3cccc4ccccc34)C1=C[C@H](C(C)(C)C)O[C@@H]2C ?
ADAM17 inh: inactive; proKLK7 act: inactive; ADAM10 inh: inactive; sPLA2-III inh: inactive

What do the screens show for `C=CCC(C#Cc1ccc(C)cc1)N(CC)CC` (stereo unspecified)?
ADAM17 inh: inactive; proKLK7 act: inactive; NRP1-CendR mod: 29; ADAM10 inh: inactive; sPLA2-III inh: inactive

Results for N#Cc1ccc(-c2csc(NNC(=O)c3ccccc3)n2)cc1 ?
ADAM17 inh: inactive; proKLK7 act: inactive; NRP1-CendR mod: inactive; ADAM10 inh: inactive; sPLA2-III inh: 39

How did O=C(C(=O)N1CCN(C(=O)c2cc(C(F)(F)F)cc(C(F)(F)F)c2)CC1)c1cccc(C(F)(F)F)c1 do in these assays?
ADAM17 inh: inactive; proKLK7 act: inactive; ADAM10 inh: inactive; sPLA2-III inh: inactive

Results for C=CCN1[C@@H](C)COc2cccc(F)c2S1(=O)=O ?
ADAM17 inh: inactive; proKLK7 act: inactive; ADAM10 inh: inactive; sPLA2-III inh: inactive

What do the screens show for `COc1ccc(CCN=C(N)NS(=O)(=O)c2cccs2)cc1OC`?
ADAM17 inh: inactive; proKLK7 act: inactive; NRP1-CendR mod: 20; ADAM10 inh: inactive; sPLA2-III inh: inactive

What do the screens show for `O=C(OC12CCCN(C1)/C(=C/c1ccccc1)C2)c1ccc(F)cc1` (stereo unspecified)?
ADAM17 inh: inactive; proKLK7 act: inactive; ADAM10 inh: inactive; sPLA2-III inh: inactive

What do the screens show for `COC(=O)c1cn(-c2ccccc2)c(C)c1C(=O)OC`?
ADAM17 inh: inactive; proKLK7 act: inactive; NRP1-CendR mod: 22.3; ADAM10 inh: inactive; sPLA2-III inh: inactive

What do the screens show for `Cn1c(N)c(S(=O)(=O)N2CCN(c3ccccc3Cl)CC2)c(=O)n(C)c1=O`?
ADAM17 inh: inactive; proKLK7 act: inactive; NRP1-CendR mod: 26.6; ADAM10 inh: inactive; sPLA2-III inh: inactive

How did CCc1ccc(NC(=S)/N=C(\N)Nc2nc(C)c3cc(CC)ccc3n2)cc1 do in these assays?
ADAM17 inh: inactive; proKLK7 act: inactive; NRP1-CendR mod: inactive; ADAM10 inh: inactive; sPLA2-III inh: inactive

How did COc1cc(CNC(C)(C)CO)cc(Br)c1OCc1ccc(Cl)cc1 do in these assays?
ADAM17 inh: inactive; proKLK7 act: inactive; NRP1-CendR mod: 30; ADAM10 inh: inactive; sPLA2-III inh: inactive

What do the screens show for `Cc1ccc(OC(C)C(=O)Nc2ccccc2C(=O)N2CCN(C)CC2)cc1` (stereo unspecified)?
ADAM17 inh: inactive; proKLK7 act: inactive; NRP1-CendR mod: 20; ADAM10 inh: inactive; sPLA2-III inh: inactive

How did C[C@@H]1NC(=O)[C@H]2C[C@@]3(c4ccccc4)c4ccccc4N[C@H]3N2C1=O do in these assays?
ADAM17 inh: inactive; proKLK7 act: inactive; ADAM10 inh: inactive; sPLA2-III inh: inactive

What do the screens show for `Cc1cc(=O)oc2c3c(cc(OCC(=O)NCc4ccccc4)c12)OC(C)(C)CC3`?
ADAM17 inh: inactive; proKLK7 act: inactive; NRP1-CendR mod: inactive; ADAM10 inh: inactive; sPLA2-III inh: inactive

What do the screens show for `NC(=O)NN=C1C2CCCC1C(c1ccccc1)NC2c1ccccc1` (stereo unspecified)?
ADAM17 inh: inactive; proKLK7 act: inactive; NRP1-CendR mod: 44.8; ADAM10 inh: inactive; sPLA2-III inh: inactive

Results for Cc1[nH]nc2c1C(c1ccc(Br)cc1)N(c1ccccc1)C2=O (stereo unspecified) ?
ADAM17 inh: inactive; proKLK7 act: inactive; ADAM10 inh: inactive; sPLA2-III inh: inactive

What do the screens show for `CC(C)c1ccc(S(=O)(=O)Nc2ccc(-n3cnnn3)cc2)cc1`?
ADAM17 inh: inactive; proKLK7 act: inactive; NRP1-CendR mod: inactive; ADAM10 inh: inactive; sPLA2-III inh: inactive

What do the screens show for `O=S(=O)(NCc1ccccc1)c1cc(Br)ccc1Br`?
ADAM17 inh: inactive; proKLK7 act: inactive; ADAM10 inh: inactive; sPLA2-III inh: inactive

Results for O=C(Nc1ccccc1)Nc1nnc(-c2ccccc2)o1 ?
ADAM17 inh: inactive; proKLK7 act: inactive; NRP1-CendR mod: 40.2; ADAM10 inh: inactive; sPLA2-III inh: inactive

What do the screens show for `COc1ccc(OC)c(S(=O)(=O)N2CCCC(C(=O)N3CCN(Cc4ccccc4)CC3)C2)c1` (stereo unspecified)?
ADAM17 inh: inactive; proKLK7 act: inactive; ADAM10 inh: inactive; sPLA2-III inh: inactive

Results for CCOC(=O)c1c(CC(C)C)csc1NC=O ?
ADAM17 inh: inactive; proKLK7 act: inactive; NRP1-CendR mod: 30; ADAM10 inh: inactive; sPLA2-III inh: inactive

Results for CCOC(=O)C(=O)N1CCC(C(=O)NC2CCCc3ccccc32)CC1 (stereo unspecified) ?
ADAM17 inh: inactive; proKLK7 act: inactive; ADAM10 inh: inactive; sPLA2-III inh: inactive

What do the screens show for `CCc1nc2ccc(C(=O)NCCOc3ccc(OC)cc3)cn2c1N(CC)Cc1cccc(Br)c1`?
ADAM17 inh: inactive; proKLK7 act: inactive; NRP1-CendR mod: inactive; ADAM10 inh: inactive; sPLA2-III inh: inactive

Results for COC(=O)CN1C(=O)C(O)(CC(=O)c2ccc(C)o2)c2ccccc21 (stereo unspecified) ?
ADAM17 inh: inactive; proKLK7 act: inactive; NRP1-CendR mod: 32; ADAM10 inh: inactive; sPLA2-III inh: inactive

What do the screens show for `NC(=O)COC(=O)c1c2c(nc3ccccc13)CCC2`?
ADAM17 inh: inactive; proKLK7 act: inactive; NRP1-CendR mod: 20; ADAM10 inh: inactive; sPLA2-III inh: inactive

How did C=CCN1[C@H](Cc2ccccc2)COc2cccc(N3CCSCC3)c2S1(=O)=O do in these assays?
ADAM17 inh: inactive; proKLK7 act: inactive; ADAM10 inh: inactive; sPLA2-III inh: inactive

How did COc1cc(C(=O)NCC(C)(C)CNC(=O)c2cc(OC)c(OC)c(OC)c2)cc(OC)c1OC do in these assays?
ADAM17 inh: inactive; proKLK7 act: inactive; NRP1-CendR mod: inactive; ADAM10 inh: inactive; sPLA2-III inh: inactive

What do the screens show for `CCN(CC)C(=O)c1nc[nH]c1C(=O)N1CCN(c2ccccc2)CC1`?
ADAM17 inh: inactive; proKLK7 act: inactive; NRP1-CendR mod: 30; ADAM10 inh: inactive; sPLA2-III inh: inactive

How did Cc1ccccc1NC(=S)NCc1ccc2c(c1)cc(C)n2C do in these assays?
ADAM17 inh: inactive; proKLK7 act: inactive; NRP1-CendR mod: inactive; ADAM10 inh: inactive; sPLA2-III inh: inactive

How did O=C(Nc1nnc(C2CC2)s1)c1cccs1 do in these assays?
ADAM17 inh: inactive; proKLK7 act: inactive; NRP1-CendR mod: 25; ADAM10 inh: inactive; sPLA2-III inh: inactive
